Experimental data reported in PubChem BioAssay (EPA / NIEHS).
Inconclusive results are not listed. Activity calls are given as the source filed them. How the source made its calls: active means hit-call score of the fitted dose curve at least 0.9, where 1 is the maximum; inconclusive means response in the unintended direction; inactive means score below 0.9.

Assays:
[1] = TOX21_p53_BLA_p2_viability: Viability Assessment in the Tox21 HCT-116 p53 Agonism Beta-lactamase Assay, Phase 2 (AID 2283591);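 further: actives lower the ATP signal meaning cytotoxicity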
In short: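 HCT-116 p53-bla cells (4000/well) rested 5 h at 37C, then received compounds in DMSO (217-fold dilution) for 16 h at 37C, 5% CO2. After the CCF4 read, CellTiter-Glo was added; ATP luminescence was read after 30 min at room temperature.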

[2] = molecular target: Cellular tumor antigen p53 (Homo sapiens) (UniProt P04637); assay: TOX21_p53_BLA_p2_ratio: Tox21 HCT-116 p53 Agonism Beta-lactamase Assay, Ratio, Phase 2 (AID 2283592)
In short: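 First, HCT116 reporter cells settle for 5 h at 37C. Next, DMSO compound solutions are pinned in (217-fold dilution) and left 16 h. Finally, CCF4-AM substrate is loaded 2 h at room temperature and the 460/530 nm ratio read.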

[3] = molecular target: Cellular tumor antigen p53 (Homo sapiens) (UniProt P04637); assay: TOX21_p53_BLA_p3_ratio: Tox21 HCT-116 p53 Agonism Beta-lactamase Assay, Ratio, Phase 3 (AID 2283596)
In short: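 Cells were seeded at 4000/well, rested 5 h at 37C, then dosed with DMSO compound solutions (217-fold dilution) for 16 h. CCF4-AM substrate was loaded for 2 h at room temperature, and the 460/530 nm emission ratio was fitted for gain of signal versus DMSO.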

[4] = TOX21_p53_BLA_p4_viability: Viability Assessment in the Tox21 HCT-116 p53 Agonism Beta-lactamase Assay, Phase 4 (AID 2283597);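 further: hits lower the luminescence signal meaning cytotoxicity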
In short: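 4000 HCT116 cells per well; 5 h attachment; compounds from DMSO, 217-fold dilution; 16 h at 37C. Then CCF4-AM, 2 h RT, followed by CellTiter-Glo, 30 min RT, luminescence. Decrease = cytotoxicity.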

[5] = molecular target: Cellular tumor antigen p53 (Homo sapiens) (UniProt P04637); assay: TOX21_p53_BLA_p5_ratio: Tox21 HCT-116 p53 Agonism Beta-lactamase Assay, Ratio, Phase 5 (AID 2283599)
In short: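 HCT-116 cells carrying a p53-inducible beta-lactamase reporter were seeded at 4000 cells/well and dosed after 5 h with compound in DMSO (217-fold dilution). After 16 h at 37C, CCF4-AM substrate was added for 2 h, and the 460/530 nm emission ratio was scored as gain-of-signal versus DMSO.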

[6] = TOX21_p53_BLA_p5_viability: Viability Assessment in the Tox21 HCT-116 p53 Agonism Beta-lactamase Assay, Phase 5 (AID 2283600)
In short: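 Decreased CellTiter-Glo luminescence denotes lost viability. Exposure: 16 h at 37C, 5% CO2, with compounds from DMSO stocks diluted 217-fold in wells of 4000 cells.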

[7] = molecular target: Cellular tumor antigen p53 (Homo sapiens) (UniProt P04637); assay: TOX21_p53_BLA_p4_ratio: Tox21 HCT-116 p53 Agonism Beta-lactamase Assay, Ratio, Phase 4 (AID 2283601)
In short: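 HCT116 cells carrying an inducible beta-lactamase reporter were plated at 4000 cells/well, rested 5 h, then exposed to compounds in DMSO (217-fold dilution) for 16 h at 37C. CCF4-AM substrate was loaded 2 h at room temperature; 460/530 nm emission ratio scored gain-of-signal versus DMSO.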

Measured: AC50

Chain of Cellular tumor antigen p53 (Homo sapiens) (P04637 whole entry, looked up): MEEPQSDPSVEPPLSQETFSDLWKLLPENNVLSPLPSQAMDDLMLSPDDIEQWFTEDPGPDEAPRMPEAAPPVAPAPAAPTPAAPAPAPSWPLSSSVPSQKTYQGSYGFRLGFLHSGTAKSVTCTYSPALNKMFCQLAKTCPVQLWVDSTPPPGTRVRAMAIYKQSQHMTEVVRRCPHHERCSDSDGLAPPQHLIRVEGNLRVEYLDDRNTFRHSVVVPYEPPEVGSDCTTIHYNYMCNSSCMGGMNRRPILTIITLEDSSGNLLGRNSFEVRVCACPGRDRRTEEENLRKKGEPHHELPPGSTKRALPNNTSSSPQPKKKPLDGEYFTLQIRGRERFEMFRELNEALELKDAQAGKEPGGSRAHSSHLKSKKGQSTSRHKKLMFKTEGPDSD

CO[C@]12CC[C@@]3(C[C@@H]1[C@](C)(O)C(C)(C)C)[C@H]1Cc4ccc(O)c5c4[C@@]3(CCN1CC1CC1)[C@H]2O5
active: [1] 75 µM | [3] 86.6 µM | [4] 60.6 µM | [7] 84.8 µM
inactive: [2] | [5] | [6]

O=S1(=O)OCCO1
inactive: [1] | [2] | [4] | [5] | [6] | [7]

NCCCNCCCN
inactive: [1] | [2] | [4] | [5] | [6] | [7]

c1ccc2c(c1)CCNC2
inactive: [1] | [2] | [4] | [6]

CC(C)NCC(O)c1ccc([N+](=O)[O-])cc1 (configuration not stated)
inactive: [1] | [2] | [4] | [6] | [7]

Clc1cc2c(cc1Cl)Oc1cc(Cl)c(Cl)cc1O2
inactive: [1] | [2] | [4] | [5]

[2H]C([2H])([2H])[C@H](N)Cc1ccccc1
inactive: [1] | [2] | [3] | [6]

NP(N)(=O)NC(=O)c1ccc(F)cc1
inactive: [1] | [2] | [4] | [6] | [7]

CCCCC/C=C\C/C=C\C/C=C\C/C=C\CCCC(=O)NCC(=O)O
inactive: [1] | [2] | [4] | [5] | [6] | [7]
